Reference: PubChem BioAssay AID624417 (National Center for Advancing Translational Sciences (NCATS), 2012)
The whole screen tested about 410,000 compounds, of which about 6,400 (1.6%) were called active. About 20% were inconclusive and are not listed. The sample holds actives, similar compounds and a random draw of the others, so the mix is not that of the screen. Calls follow the shape of the dose curve; as a rule, active = well fitted inhibition curve with a large enough effect; inconclusive = small, poorly fitted or top-dose-only effect; inactive = no such curve, though single readings can be large or run the other way.

biological target: Glucagon-like peptide 1 receptor (Homo sapiens) (UniProt P43220); experiment: qHTS of GLP-1 Receptor Inverse Agonists (Inhibition Mode); conditions: HEK293 GLP-1R CRE-luciferase, luminescence, 24 h, GLP-1R form is constitutively active; series mostly up to 38.3 µM; activity change, negative = inhibition: at the top concentration; also: nearly all actives have a fitted effect of over 55% in size
Sequence (P43220 whole entry, looked up): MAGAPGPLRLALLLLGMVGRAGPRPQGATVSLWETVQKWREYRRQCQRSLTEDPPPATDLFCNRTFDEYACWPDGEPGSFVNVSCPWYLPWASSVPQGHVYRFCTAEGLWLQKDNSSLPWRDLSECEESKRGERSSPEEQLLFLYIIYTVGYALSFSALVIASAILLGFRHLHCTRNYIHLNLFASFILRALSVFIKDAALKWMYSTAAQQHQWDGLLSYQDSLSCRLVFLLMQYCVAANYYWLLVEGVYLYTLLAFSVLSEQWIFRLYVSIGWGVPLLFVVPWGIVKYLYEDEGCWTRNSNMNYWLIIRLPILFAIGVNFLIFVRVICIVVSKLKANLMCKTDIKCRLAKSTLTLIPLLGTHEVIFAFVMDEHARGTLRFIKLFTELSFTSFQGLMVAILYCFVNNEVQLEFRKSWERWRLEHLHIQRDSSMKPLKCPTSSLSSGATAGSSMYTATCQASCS
Method in brief: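 Constitutively active GLP-1R drives a cAMP-responsive luciferase in stably transfected HEK293 cells; test compounds are added after overnight (12 h) attachment and left 24 hr, and signal loss in luminescence marks inhibition.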
% is scaled to controls: 0 for no effect and ±100 for the full control effect; potency is read from the fitted curve at half-maximal effect.

Activity change, negative = inhibition, inactive:
CC1=C(C)CC(C(=O)NNC(=O)c2ccccc2O)C(C(=O)O)C1 (stereo not drawn) 1.03%, C[C@H]1CN([C@@H](C)CO)C(=O)c2cc(-c3ccccc3F)cnc2O[C@H]1CN(C)C(=O)C1CCOCC1 -13.6%, CC(=O)c1ccc(NC(=O)CCc2nc(-c3ccc(C)cc3)no2)cc1 5.52%, COc1ccc(NC(=O)CN(C)C(=O)/C=C/c2cn(Cc3ccccc3)nc2-c2cccnc2)cc1 -10.7%, Cc1sc2ncnc(SCC(=O)NC3CCS(=O)(=O)C3)c2c1C (stereo not drawn) -8.39%, Cc1cc(C(=O)NNC(=O)c2ccccc2O)c(C)o1 -16.5%, CS(=O)(=O)N1CCCCC1c1cc(C(=O)NCc2ccccc2)no1 (stereo not drawn) 20.8%, Cc1ccc(F)cc1NC(=O)CSCc1c(C)noc1C -3.47%, COc1ccc(NC(=O)N(C)C[C@H]2Oc3ncc(C#C[C@@H](C)O)cc3C(=O)N([C@H](C)CO)C[C@H]2C)cc1 19.3%, C=CCn1c2c(c3ccccc31)CCC2 -1.11%, N#CCSc1nc2ccc(N3CCOCC3)cc2c(=O)n1CCc1ccccc1 2.45%, COc1ccc(CN(CC(=O)NC2CCCC2)C(=O)CCC(=O)Nc2cc(C)on2)cc1 -8.66%, CNc1cc(-c2c(OC)cccc2OC)ncn1 12.1%, Cc1cc2c3ccccc3[nH]c(=O)n2n1 23.2%, CC(C)CCOc1ccc(C(=O)Nc2cc(S(=O)(=O)N3CCOCC3)ccc2N2CCOCC2)cc1 -10.7%, c1ccc(-c2csc(N3CCc4ccccc4C3)n2)cc1 3.39%, O=C(O)c1ccc(N=NN2CCOCC2)cc1 0.44%, COc1cc(OC)c(C(=O)N2CCCC2)cc1OC 9.35%, COc1cc(OC)c(C(=O)OCC(=O)N2CC(=O)Nc3ccccc32)cc1OC 19.5%, COc1cc2c(=O)n(C)c3ccccc3c2cc1OC 39.7%, Cn1nc(N)c2ncc(C(Cl)(Cl)Cl)nc21 26.9%, CC(=O)Nc1ccc(NC(=O)C2CCCN2S(=O)(=O)c2cccc(C(F)(F)F)c2)cc1 (stereo not drawn) -10.5%, COc1cc2nnn(-c3ccncc3)c2cc1OC 25.3%, CCOC(=O)c1cc(-c2sc(NC(=O)c3ccccc3)nc2C)n(CCO)n1 4.4%, Cc1[nH]c2ccccc2c1C(=O)CSCC(=O)O -8.74%, O=C(O)c1ccccc1-c1cccc2nncn12 12%, CC(C)C1CCN(C(=O)C2CCC(=O)N(C3CCCCCC3)C2)CC1 (stereo not drawn) 4.55%, O=C(CNS(=O)(=O)c1cccc(C(F)(F)F)c1)Nc1ccccc1F -16.9%, O=C(CCN1C(=O)/C(=C/c2cccs2)SC1=S)NNC(=O)c1cccc(O)c1 -10.3% [at 7.66 µM], COc1cccc(NC(=O)N(C)C[C@@H]2Oc3ncc(Br)cc3C(=O)N([C@@H](C)CO)C[C@H]2C)c1 0.452%, CN(C)C(=O)c1cccc(-c2cnc3c(NC=O)cc(-c4ccc(C(=O)N5CCOCC5)cc4)cn23)c1 -2.79%, CC(=O)NCCNC(=O)c1cc(-c2cccc3ccccc23)nc2ccccc12 14%, COc1ccc(NC(=O)c2sc(=O)n(Cc3ccc(S(=O)(=O)N(C)C)cc3)c2C)cc1 15.2%, COc1cc(C=O)c(Br)cc1OCC(=O)NCc1ccccc1 -19.7%, Cc1cccc(CN2CCN(C3CN(Cc4ccccc4)S(=O)(=O)C3)CC2)c1 (stereo not drawn) -17.1%, O=S1(=O)CC(N2CCN(Cc3ccccc3F)CC2)CN1Cc1cn(Cc2ccccc2)nn1 (stereo not drawn) 0.366%, COc1ccc(C(CNC(=O)CSc2ccccc2)N2CCOCC2)cc1 (stereo not drawn) -4.63%, O=C(NCc1ccccc1Cl)c1csc([C@@H]2O[C@H](CO)[C@@H](O)[C@H]2O)n1 -16.2%, Clc1ccc(-c2cccc3nccn23)cc1 13%, CCN(CC)CCCNC(=O)c1ccc2c(=O)n(Cc3ccc4c(c3)OCO4)c(=S)[nH]c2c1 -18.1% [at 7.66 µM], CCCNC(=O)C1(C)CCN(C(=O)c2cc(F)ccc2C)C1 (stereo not drawn) 6.31%, CCC(=O)N1CCCC1(C)C(=O)Nc1ccc2c(c1)CCN2C(C)=O (stereo not drawn) 20.5%, O=C(COC(=O)CSc1ccccc1)Nc1ccc(F)cc1F -0.781%, Cc1ccc(-c2noc(CSc3nnc(-c4ccc(Cl)cc4)n3C)n2)cc1 12.7%, CCCCc1ccc(S(=O)(=O)NC(=O)C2(C)CCN2C(=O)c2c(C)noc2C)cc1 (stereo not drawn) 20.7%, Cc1cc(Nc2ccc(C)c(C)c2)n2ncnc2n1 11.7%, COCCCNC(=O)c1ccc(-c2c(C)noc2C)c2ccoc12 -5.17%, CCCC(=O)N1CCC1(C)C(=O)Nc1ccc(-n2cncn2)cc1 (stereo not drawn) 14.1%, Cc1ccccc1NC(=O)Cc1nc(COC(=O)CNC(=O)c2ccc(Cl)cc2Cl)cs1 4.36%, O=C1OCCC1=COCCCCOC=C1CCOC1=O 10.1%, CCOC(=O)N1C(=O)C[C@](Sc2ccc(C)cc2)(C(=O)OC)[C@H]1c1ccccc1 5.79%, CC=CCn1c(SCCCc2ccccc2)nc2c1c(=O)[nH]c(=O)n2C 9.86%, O=C(c1ccc(CS(=O)Cc2ccccc2Cl)o1)N1CCN(c2ccccc2)CC1 (stereo not drawn) -1.8%, CCc1ccc(Nc2ncc3c(n2)CC(c2ccco2)CC3=O)cc1 (stereo not drawn) 16%, Clc1ccccc1Nc1nc(NCc2cccs2)nc2ccsc12 25.6%, CCNC(=O)CCc1nc(-c2ccc(C)cc2)no1 5.28%, CC1(C(=O)NS(=O)(=O)c2ccc(C#N)cc2)CCN1C(=O)c1ccc(C2CCCCC2)cc1 (stereo not drawn) 7.23%, COc1ccc(-c2ccc(CN3C(C(C)C)C(=O)N(Cc4cn(CC5CCCCC5)nn4)CCS3(=O)=O)cc2)cn1 (stereo not drawn) -6.11%, Cc1ccc(NC(=O)Cn2sc3ccccc3c2=O)cc1 -7.13%, CCC(Oc1ccccc1)C(=O)OCC(=O)Nc1c(C)nn(-c2ccccc2)c1C (stereo not drawn) 0.193%, Cc1nc2ccc(NC(=O)C3CCCCC3)cc2s1 7.04%, O=C(NCc1ccncc1)c1cccc(NS(=O)(=O)c2ccc(F)c(F)c2)c1 -12.2%, CCOc1ccc(/C=N/NC(N)=S)cc1 -13.1%, C[C@H]1CN([C@@H](C)CO)C(=O)c2cc(C3=CCCCC3)cnc2O[C@@H]1CN(C)C(=O)Cc1ccccc1 -17.6%, Clc1nc(NC2CCCC2)nc(N2CCOCC2)n1 30.6%, O=C(NCc1nnnn1-c1ccc(Cl)cc1)c1ccc([N+](=O)[O-])o1 12.3%, NC(=O)CSc1nnc(-c2cccc(S(=O)(=O)N3CCOCC3)c2)o1 -1.36%, COc1ccc(S(=O)(=O)N2CCN(CC(=O)N3CCNC3=O)CC2)cc1OC 66.6%, CCn1nc(C)cc1C(=O)N1CCCC(C(=O)c2cccc(OC)c2)C1 (stereo not drawn) 32.6%, C[C@@H]1CN([C@H](C)CO)C(=O)CCCn2cc(nn2)CO[C@H]1CN(C)S(=O)(=O)c1ccc(Oc2ccccc2)nc1 3.37%, CCN(Cc1ccncc1)C(=S)Nc1ccccc1C -2.47%, COc1cc(C(O)c2nc(-c3cccc(C(=O)O)c3)cs2)ccc1F (stereo not drawn) 30.9%, CC(C)C[C@H]1CNC(=O)C(=O)N1C[C@@H]1CCCN1C[C@H](Cc1ccccc1)N1C[C@H](CC(C)C)N(CC2CCCCCC2)C(=O)C1=O 24.7%, OC[C@H]1O[C@@H](c2nc(-c3nc(-c4ccc(F)cc4)no3)cs2)[C@H](O)[C@@H](O)[C@H]1O 0.715%, O=NN(CCCl)C(=O)NCCc1cccc[n+]1[O-] 13.9%, O=C(CCc1ccccc1)NCc1ccc2c(c1)CCN2C(=O)c1ccccc1 2.5%, Fc1ccc(-c2ccc(CNCc3ccccn3)o2)cc1Cl -18.3%, Cc1nc(NC(=O)C23CCC(C)(C(=O)O2)C3(C)C)sc1C (stereo not drawn) -14.9%, CCC(C(=O)NC(C)(C)C)n1c(-c2ccccc2)nc2ccccc21 (stereo not drawn) -19%, CC1Cc2[nH][nH]c(=O)c2C(C2CC2)O1 (stereo not drawn) 5.46%, CCN(Cc1cc2cc(C)ccc2[nH]c1=O)S(=O)(=O)c1ccccc1 0%, CCC(=O)c1ccc(OCC(=O)N(CC)CC2COc3ccccc3O2)cc1 (stereo not drawn) -21.6%, O=S1(=O)CC(N2CCN(c3ccccn3)CC2)CN1Cc1ccc(F)cc1 (stereo not drawn) -6.64%

Potency, active:
CCc1cccc(C)c1N1C(=O)CN(Cc2ccccc2)C1=S 5.62 µM, Cc1cc(Cl)ccc1NNC(=O)c1snnc1C 2 µM, CC(C)c1cc(C(=O)N/N=C/C(Br)=C/c2ccccc2)n[nH]1 8.91 µM, COc1ccc(C(=O)Nc2onc3c2CCCC3)cc1 11.2 µM, COc1cccc(NC(=O)N(Cc2cn(C)c3ccccc23)C2CCCCCC2)c1 10 µM, c1ccc(Nc2nc(N3CCOCC3)c3ccccc3n2)cc1 10 µM, O=S(=O)(O)c1nc2ccccc2n1Cc1ccc(Cl)cc1Cl 10 µM, CCC1(CC)Cc2ccccc2-c2nc3ccccc3c(=O)n21 8.91 µM, COc1cc(Nc2nc(-c3ccc(OC)c(OC)c3)nc3ccccc23)cc(OC)c1 11.2 µM, O=C(Nc1cccc(-c2cccc(Cl)c2)c1)C1CCN(C2CCC2)CC1 6.31 µM, CCc1cccc(NC(=S)N(CCN(C)C)C2CCN(C(C)C)CC2)c1 5.01 µM, O=C(CN1CCN(Cc2ccccc2)CC1)NC(c1ccccc1)c1ccccc1 10 µM, CC1CC(C)(C)n2c(O)c(N=NC(N)=S)c3cccc1c32 (stereo not drawn) 5.01 µM, c1ccc2cc3c(NCCN4CCOCC4)ccnc3cc2c1 10 µM, O=C(NC(=S)Nc1ccccc1N1CCCCC1)c1ccc(F)cc1 12.6 µM, CCN1C(=O)[C@H]2[C@@H](c3ccc(C(F)(F)F)cc3)N[C@]3(CCCN(Cc4ccc(Br)cc4)C3=O)[C@H]2C1=O 12.6 µM, N#CCSc1nc2c(c(=O)n1Cc1ccccc1)C1(CCCC1)Cc1ccccc1-2 3.98 µM, CN1/C(=c2/s/c(=C3/C(=O)N(c4ccccc4)NC3=Nc3ccccc3)n(C)c2=O)C(C)(C)c2ccccc21 1.41 µM, Cc1onc(-c2ccccc2Cl)c1C(=O)NCCn1ccc2ccccc21 6.31 µM, CCN(CC)CCCNC(=O)c1c(O)c2cc(F)cc3c2n(c1=O)C(C)CC3 (stereo not drawn) 7.94 µM
